# Assay results: article PMC11006913
# Target: PITX2 (Homo sapiens, UniProt Q99697 72-157)
# Assay: PBM; 200 nM protein, PBS
# Conditions: dsDNA, one strand shown
row,Sequence,binding signal
1,ACTCTCGG,"8.08 upbm affinity estimate (log intensity, higher = more binding, comparable within an allelic series)"
2,CATGTTCG,"8.09 upbm affinity estimate (log intensity, higher = more binding, comparable within an allelic series)"
3,ACGTTCCG,"7.96 upbm affinity estimate (log intensity, higher = more binding, comparable within an allelic series)"
4,GGCATTAC,"10.5 upbm affinity estimate (log intensity, higher = more binding, comparable within an allelic series)"
5,CACCGGGC,"7.98 upbm affinity estimate (log intensity, higher = more binding, comparable within an allelic series)"
6,CACTAGTG,"8.21 upbm affinity estimate (log intensity, higher = more binding, comparable within an allelic series)"
7,CGGGCACA,"8 upbm affinity estimate (log intensity, higher = more binding, comparable within an allelic series)"
8,CAGACACG,"7.83 upbm affinity estimate (log intensity, higher = more binding, comparable within an allelic series)"
9,ACCATCGT,"7.89 upbm affinity estimate (log intensity, higher = more binding, comparable within an allelic series)"
10,AGGATTTA,"12.4 upbm affinity estimate (log intensity, higher = more binding, comparable within an allelic series)"
11,AAGGGATT,"11.6 upbm affinity estimate (log intensity, higher = more binding, comparable within an allelic series)"
12,ATTAGGCC,"10 upbm affinity estimate (log intensity, higher = more binding, comparable within an allelic series)"
13,ACGTGTCC,"8.04 upbm affinity estimate (log intensity, higher = more binding, comparable within an allelic series)"
14,CGGTGATA,"9.92 upbm affinity estimate (log intensity, higher = more binding, comparable within an allelic series)"
15,CCGAGCAG,"8.01 upbm affinity estimate (log intensity, higher = more binding, comparable within an allelic series)"
16,GGAATAAA,"9.51 upbm affinity estimate (log intensity, higher = more binding, comparable within an allelic series)"
17,CCAAATCG,"9.39 upbm affinity estimate (log intensity, higher = more binding, comparable within an allelic series)"
18,CGAGCGTC,"7.93 upbm affinity estimate (log intensity, higher = more binding, comparable within an allelic series)"
19,GATGATAA,"9.84 upbm affinity estimate (log intensity, higher = more binding, comparable within an allelic series)"
20,CGACGTCA,"8.05 upbm affinity estimate (log intensity, higher = more binding, comparable within an allelic series)"

row,Sequence,binding signal
1,CTAAATCC,"12.4 upbm affinity estimate (log intensity, higher = more binding, comparable within an allelic series)"
2,ACCGTTGC,"8.17 upbm affinity estimate (log intensity, higher = more binding, comparable within an allelic series)"
3,GGATTTAA,"12.5 upbm affinity estimate (log intensity, higher = more binding, comparable within an allelic series)"
4,GGTATTAA,"12.3 upbm affinity estimate (log intensity, higher = more binding, comparable within an allelic series)"
5,CTAGCGAG,"8.11 upbm affinity estimate (log intensity, higher = more binding, comparable within an allelic series)"
6,CCTCAACG,"7.97 upbm affinity estimate (log intensity, higher = more binding, comparable within an allelic series)"
7,GCCTCACC,"8.04 upbm affinity estimate (log intensity, higher = more binding, comparable within an allelic series)"
8,ATAGGCTC,"9.54 upbm affinity estimate (log intensity, higher = more binding, comparable within an allelic series)"
9,ACATACGT,"8.05 upbm affinity estimate (log intensity, higher = more binding, comparable within an allelic series)"
10,TATTAGCA,"10.1 upbm affinity estimate (log intensity, higher = more binding, comparable within an allelic series)"
11,GACGGTGA,"8.15 upbm affinity estimate (log intensity, higher = more binding, comparable within an allelic series)"
12,AGGGATAG,"9.94 upbm affinity estimate (log intensity, higher = more binding, comparable within an allelic series)"
13,GGAGGAAC,"8.06 upbm affinity estimate (log intensity, higher = more binding, comparable within an allelic series)"
14,ACGATGCC,"7.9 upbm affinity estimate (log intensity, higher = more binding, comparable within an allelic series)"
15,ACGCCGAG,"8 upbm affinity estimate (log intensity, higher = more binding, comparable within an allelic series)"
16,CAGTTCCG,"8.03 upbm affinity estimate (log intensity, higher = more binding, comparable within an allelic series)"
17,CATTATTC,"9.49 upbm affinity estimate (log intensity, higher = more binding, comparable within an allelic series)"
18,AGCACGCC,"8.07 upbm affinity estimate (log intensity, higher = more binding, comparable within an allelic series)"
19,GATGAGCC,"9.56 upbm affinity estimate (log intensity, higher = more binding, comparable within an allelic series)"
20,AAGCCCTA,"10.4 upbm affinity estimate (log intensity, higher = more binding, comparable within an allelic series)"
